# Legend:
# Assay in all cases: DAPPL (digital affinity profiling via proximity ligation, sequencing); 10 mM Tris-HCl pH 7.5, 50 mM NaCl, 1 mM DTT, 4% glycerol, room temperature, 30 min; GST-TFs on glutathione beads, 16-mer random dsDNA library, 0.1% formaldehyde crosslink after washing; high values mean tight binding
# Settings in all cases: protein: recombinant; tags: N-terminal GST; dsDNA, one strand shown
# [1] = target: T1, FLI1 (Homo sapiens, UniProt Q01543 1-452)
# T1 sequence: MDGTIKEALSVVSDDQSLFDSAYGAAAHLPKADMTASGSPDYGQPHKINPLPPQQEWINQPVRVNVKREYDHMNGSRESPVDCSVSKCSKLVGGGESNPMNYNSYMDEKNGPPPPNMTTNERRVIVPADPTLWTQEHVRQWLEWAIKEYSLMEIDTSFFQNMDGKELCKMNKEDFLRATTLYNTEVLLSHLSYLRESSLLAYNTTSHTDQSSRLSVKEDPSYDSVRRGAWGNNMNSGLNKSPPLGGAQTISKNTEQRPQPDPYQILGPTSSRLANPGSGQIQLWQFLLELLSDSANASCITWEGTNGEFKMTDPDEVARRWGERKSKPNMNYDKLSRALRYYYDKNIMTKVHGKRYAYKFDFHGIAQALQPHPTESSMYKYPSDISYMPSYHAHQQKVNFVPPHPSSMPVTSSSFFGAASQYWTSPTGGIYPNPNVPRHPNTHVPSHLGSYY
# In short: (§1)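 Pools were built from human transcription factors expressed in yeast as GST fusions, captured on glutathione beads and DNA-barcoded, along with a tag-only sample. Incubation with 200 nmole of a 16-mer random double-stranded DNA library lasted 30 min at room temperature in Tris/NaCl/DTT/glycerol buffer, and was followed by washing, 0.1% formaldehyde crosslinking, proximity ligation, PCR amplification and Illumina NextSeq500 sequencing. Binding signal is the quotient of each hexamer's read frequency for a factor and its frequency for the tag-only sample.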
# [2] = target: T2, ELK1 (Homo sapiens, UniProt P19419 1-428)
# T2 sequence: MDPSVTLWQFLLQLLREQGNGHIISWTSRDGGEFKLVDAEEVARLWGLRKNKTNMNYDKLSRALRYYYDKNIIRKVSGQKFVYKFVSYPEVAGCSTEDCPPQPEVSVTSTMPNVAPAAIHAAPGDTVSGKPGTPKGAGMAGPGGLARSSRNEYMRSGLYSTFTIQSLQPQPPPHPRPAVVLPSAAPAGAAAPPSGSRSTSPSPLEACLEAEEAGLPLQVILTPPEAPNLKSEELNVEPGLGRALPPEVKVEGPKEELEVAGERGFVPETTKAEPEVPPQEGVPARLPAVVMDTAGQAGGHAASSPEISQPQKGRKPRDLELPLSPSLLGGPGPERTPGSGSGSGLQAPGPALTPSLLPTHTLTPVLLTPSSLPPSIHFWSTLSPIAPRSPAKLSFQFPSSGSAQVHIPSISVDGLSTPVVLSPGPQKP
# In short: as §1
# [3] = target: T3, GABPA (Homo sapiens, UniProt Q06546 1-454)
# T3 sequence: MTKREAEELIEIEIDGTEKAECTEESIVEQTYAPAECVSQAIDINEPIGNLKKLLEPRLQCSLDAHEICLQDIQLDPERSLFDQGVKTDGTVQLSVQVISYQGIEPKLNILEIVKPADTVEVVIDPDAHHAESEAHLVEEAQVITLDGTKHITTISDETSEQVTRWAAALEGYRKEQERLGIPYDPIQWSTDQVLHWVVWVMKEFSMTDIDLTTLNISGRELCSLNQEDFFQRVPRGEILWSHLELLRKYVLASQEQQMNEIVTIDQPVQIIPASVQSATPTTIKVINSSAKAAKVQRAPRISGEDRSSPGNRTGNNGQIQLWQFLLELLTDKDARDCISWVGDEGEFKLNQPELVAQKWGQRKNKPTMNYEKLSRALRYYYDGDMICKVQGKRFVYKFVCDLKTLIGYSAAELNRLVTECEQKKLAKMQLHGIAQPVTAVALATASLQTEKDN
# In short: as §1
# [4] = target: T4, ERG (Homo sapiens, UniProt P11308 1-479)
# T4 sequence: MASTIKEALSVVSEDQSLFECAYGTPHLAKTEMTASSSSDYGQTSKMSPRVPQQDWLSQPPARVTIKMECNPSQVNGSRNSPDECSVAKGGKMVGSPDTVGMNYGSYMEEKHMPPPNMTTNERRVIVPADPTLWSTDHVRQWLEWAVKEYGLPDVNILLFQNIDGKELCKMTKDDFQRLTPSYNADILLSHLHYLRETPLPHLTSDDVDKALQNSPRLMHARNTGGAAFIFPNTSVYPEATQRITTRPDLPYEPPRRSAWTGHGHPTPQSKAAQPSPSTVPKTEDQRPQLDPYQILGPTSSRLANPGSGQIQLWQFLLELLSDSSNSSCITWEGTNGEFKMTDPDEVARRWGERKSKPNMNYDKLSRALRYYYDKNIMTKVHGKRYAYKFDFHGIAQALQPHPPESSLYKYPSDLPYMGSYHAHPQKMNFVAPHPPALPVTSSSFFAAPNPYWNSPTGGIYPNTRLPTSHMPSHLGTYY
# In short: as §1
# [5] = target: ELF1 (Homo sapiens, UniProt P32519 1-619)
# Sequence of ELF1 (P32519 whole entry): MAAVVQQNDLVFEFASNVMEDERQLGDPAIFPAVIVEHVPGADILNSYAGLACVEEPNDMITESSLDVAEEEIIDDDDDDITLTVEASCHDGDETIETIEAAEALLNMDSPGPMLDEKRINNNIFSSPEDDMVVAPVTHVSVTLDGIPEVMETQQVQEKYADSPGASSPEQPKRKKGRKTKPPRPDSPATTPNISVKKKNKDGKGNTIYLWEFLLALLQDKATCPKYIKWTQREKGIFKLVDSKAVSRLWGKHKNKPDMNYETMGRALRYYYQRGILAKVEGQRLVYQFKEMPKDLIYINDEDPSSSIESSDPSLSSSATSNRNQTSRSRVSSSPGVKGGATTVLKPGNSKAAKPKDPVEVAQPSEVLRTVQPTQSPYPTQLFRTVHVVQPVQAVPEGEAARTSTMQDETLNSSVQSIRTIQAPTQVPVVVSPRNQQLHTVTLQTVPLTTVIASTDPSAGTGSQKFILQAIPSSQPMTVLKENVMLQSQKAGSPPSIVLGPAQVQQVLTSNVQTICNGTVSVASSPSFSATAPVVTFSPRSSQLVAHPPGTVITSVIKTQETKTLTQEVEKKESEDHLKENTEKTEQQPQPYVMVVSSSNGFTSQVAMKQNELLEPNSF
# In short: as §1
# [6] = target: T5, EHF (Homo sapiens, UniProt Q9NZC4 1-300)
# T5 sequence: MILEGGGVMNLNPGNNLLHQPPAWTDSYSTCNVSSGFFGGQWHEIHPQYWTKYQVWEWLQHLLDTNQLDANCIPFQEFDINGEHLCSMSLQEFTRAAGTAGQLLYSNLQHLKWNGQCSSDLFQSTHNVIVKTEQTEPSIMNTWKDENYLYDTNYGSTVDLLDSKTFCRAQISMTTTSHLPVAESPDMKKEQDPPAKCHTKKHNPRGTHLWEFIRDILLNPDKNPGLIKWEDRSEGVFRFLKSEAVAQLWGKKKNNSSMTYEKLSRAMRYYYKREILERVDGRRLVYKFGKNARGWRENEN
# In short: as §1
# [7] = target: SPI1 (Homo sapiens, UniProt P17947 1-270)
# In short: as §1
# [8] = target: SPIB (Homo sapiens, UniProt Q01892 1-262)
# Sequence of SPIB (Q01892 whole entry): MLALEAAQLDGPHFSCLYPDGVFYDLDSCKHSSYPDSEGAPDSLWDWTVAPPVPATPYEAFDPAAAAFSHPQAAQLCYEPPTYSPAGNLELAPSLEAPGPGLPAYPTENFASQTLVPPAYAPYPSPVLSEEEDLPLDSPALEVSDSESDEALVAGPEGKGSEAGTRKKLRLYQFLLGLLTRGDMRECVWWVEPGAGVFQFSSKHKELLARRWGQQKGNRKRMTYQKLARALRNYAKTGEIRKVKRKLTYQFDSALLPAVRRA
# In short: as §1
# [9] = target: T6, FEV (Homo sapiens, UniProt Q99581 1-238)
# T6 sequence: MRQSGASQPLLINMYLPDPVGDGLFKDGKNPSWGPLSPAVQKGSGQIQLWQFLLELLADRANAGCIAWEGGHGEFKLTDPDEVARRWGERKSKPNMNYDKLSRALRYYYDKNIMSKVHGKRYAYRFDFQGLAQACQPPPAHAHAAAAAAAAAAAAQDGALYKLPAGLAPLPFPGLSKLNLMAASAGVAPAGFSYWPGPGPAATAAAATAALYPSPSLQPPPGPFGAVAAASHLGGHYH
# In short: as §1
# [10] = target: ETV5 (Homo sapiens, UniProt P41161 1-510)
# Sequence of ETV5 (P41161 whole entry): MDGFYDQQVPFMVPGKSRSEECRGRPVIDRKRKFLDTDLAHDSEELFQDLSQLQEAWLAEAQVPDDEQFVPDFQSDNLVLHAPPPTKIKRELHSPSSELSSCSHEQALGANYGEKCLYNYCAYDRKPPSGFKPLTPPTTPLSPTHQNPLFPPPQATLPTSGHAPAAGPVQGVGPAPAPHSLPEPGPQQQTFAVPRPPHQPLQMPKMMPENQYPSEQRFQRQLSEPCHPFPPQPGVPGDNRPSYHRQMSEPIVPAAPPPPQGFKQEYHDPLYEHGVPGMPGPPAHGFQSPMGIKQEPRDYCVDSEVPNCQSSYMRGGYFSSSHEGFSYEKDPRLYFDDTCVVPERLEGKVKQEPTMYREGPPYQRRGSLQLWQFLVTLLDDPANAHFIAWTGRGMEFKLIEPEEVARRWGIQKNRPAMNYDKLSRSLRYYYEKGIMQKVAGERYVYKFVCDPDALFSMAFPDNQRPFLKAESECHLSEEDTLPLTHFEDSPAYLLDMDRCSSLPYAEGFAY
# In short: as §1
# [11] = target: ELF4 (Homo sapiens, UniProt Q99607 1-663)
# Sequence of ELF4 (Q99607 whole entry): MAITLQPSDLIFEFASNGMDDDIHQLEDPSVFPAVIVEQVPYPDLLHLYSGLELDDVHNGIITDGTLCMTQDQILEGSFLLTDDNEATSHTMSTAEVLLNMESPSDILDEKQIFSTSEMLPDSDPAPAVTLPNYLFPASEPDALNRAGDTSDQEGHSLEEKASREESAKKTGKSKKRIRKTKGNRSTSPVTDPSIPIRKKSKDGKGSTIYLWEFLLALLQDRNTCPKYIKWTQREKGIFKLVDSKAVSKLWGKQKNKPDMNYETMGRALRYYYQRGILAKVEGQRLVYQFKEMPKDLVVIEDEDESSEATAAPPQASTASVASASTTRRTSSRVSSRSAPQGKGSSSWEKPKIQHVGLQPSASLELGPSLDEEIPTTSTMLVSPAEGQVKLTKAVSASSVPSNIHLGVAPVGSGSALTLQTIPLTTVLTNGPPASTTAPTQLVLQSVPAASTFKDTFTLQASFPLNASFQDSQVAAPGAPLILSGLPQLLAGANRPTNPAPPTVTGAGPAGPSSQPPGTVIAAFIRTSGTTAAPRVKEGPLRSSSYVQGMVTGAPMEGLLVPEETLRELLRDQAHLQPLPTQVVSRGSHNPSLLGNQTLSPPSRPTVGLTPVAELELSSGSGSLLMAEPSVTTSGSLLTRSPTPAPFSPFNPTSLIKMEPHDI
# In short: as §1
# [12] = target: T7, ETV2 (Homo sapiens, UniProt O00321 1-342)
# T7 sequence: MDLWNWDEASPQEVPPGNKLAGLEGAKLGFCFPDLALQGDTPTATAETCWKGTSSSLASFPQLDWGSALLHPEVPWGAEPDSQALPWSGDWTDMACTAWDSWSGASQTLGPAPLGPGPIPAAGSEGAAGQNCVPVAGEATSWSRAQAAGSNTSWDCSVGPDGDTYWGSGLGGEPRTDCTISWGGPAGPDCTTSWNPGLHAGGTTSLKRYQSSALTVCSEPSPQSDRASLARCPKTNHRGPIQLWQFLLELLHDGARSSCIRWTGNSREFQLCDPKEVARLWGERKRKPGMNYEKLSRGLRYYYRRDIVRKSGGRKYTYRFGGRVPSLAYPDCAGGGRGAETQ
# In short: as §1
# [13] = target: T8, ELF3 (Homo sapiens, UniProt P78545 1-371)
# T8 sequence: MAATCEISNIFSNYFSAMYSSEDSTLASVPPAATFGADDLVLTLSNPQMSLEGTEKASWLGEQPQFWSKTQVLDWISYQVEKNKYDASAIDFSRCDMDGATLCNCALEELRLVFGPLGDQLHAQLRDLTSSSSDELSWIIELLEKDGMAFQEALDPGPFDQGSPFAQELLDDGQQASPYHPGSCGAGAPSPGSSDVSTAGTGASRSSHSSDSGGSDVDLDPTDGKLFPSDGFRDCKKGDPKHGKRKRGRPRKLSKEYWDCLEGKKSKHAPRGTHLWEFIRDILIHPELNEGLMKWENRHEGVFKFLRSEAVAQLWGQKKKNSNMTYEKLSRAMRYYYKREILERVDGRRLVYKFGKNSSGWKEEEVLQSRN
# In short: as §1
# [14] = target: ETV1 (Homo sapiens, UniProt P50549 1-477)
# Sequence of ETV1 (P50549 whole entry): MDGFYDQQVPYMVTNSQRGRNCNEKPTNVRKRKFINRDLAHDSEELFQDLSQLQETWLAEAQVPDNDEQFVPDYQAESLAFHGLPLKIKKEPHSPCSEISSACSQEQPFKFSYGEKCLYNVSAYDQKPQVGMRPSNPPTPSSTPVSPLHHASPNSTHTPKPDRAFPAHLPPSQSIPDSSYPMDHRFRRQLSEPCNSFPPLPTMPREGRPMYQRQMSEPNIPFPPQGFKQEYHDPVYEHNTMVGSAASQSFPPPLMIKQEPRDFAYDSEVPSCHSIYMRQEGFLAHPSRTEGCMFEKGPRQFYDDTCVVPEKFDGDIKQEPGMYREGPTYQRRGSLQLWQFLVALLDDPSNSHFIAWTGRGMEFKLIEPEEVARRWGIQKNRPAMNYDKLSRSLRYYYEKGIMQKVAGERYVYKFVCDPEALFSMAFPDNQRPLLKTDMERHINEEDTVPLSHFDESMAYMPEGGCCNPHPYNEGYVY
# In short: as §1
# [15] = target: T9, ERF (Homo sapiens, UniProt P50548 1-548)
# T9 sequence: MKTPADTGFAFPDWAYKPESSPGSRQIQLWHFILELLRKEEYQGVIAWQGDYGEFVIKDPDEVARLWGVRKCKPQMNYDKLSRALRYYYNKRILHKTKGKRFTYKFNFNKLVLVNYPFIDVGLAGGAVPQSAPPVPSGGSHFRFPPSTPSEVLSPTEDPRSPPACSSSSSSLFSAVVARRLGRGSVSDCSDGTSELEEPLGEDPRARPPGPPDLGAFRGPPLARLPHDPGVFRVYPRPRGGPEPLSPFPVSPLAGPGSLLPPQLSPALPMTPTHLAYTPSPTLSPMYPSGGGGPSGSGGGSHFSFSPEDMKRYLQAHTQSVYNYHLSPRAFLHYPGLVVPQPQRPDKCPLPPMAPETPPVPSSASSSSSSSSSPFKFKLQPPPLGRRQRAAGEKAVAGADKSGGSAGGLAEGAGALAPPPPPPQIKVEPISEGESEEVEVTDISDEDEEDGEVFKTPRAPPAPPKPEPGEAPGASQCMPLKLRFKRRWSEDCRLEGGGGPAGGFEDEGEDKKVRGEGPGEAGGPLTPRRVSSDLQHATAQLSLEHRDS
# In short: as §1
# [16] = target: T10, ETV3L (Homo sapiens, UniProt Q6ZN32 1-361)
# T10 sequence: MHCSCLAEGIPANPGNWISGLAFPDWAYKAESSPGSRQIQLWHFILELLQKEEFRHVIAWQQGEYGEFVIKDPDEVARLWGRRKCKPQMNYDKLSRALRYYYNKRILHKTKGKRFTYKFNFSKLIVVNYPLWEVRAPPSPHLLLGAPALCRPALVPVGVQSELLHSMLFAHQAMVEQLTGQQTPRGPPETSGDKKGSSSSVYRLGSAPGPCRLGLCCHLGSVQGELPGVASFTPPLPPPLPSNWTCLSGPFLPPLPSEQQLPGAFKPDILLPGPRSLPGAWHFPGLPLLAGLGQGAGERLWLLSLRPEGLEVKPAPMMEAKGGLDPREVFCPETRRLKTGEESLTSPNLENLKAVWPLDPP
# In short: as §1
# [17] = target: T11, ETS2 (Homo sapiens, UniProt P15036 1-469)
# T11 sequence: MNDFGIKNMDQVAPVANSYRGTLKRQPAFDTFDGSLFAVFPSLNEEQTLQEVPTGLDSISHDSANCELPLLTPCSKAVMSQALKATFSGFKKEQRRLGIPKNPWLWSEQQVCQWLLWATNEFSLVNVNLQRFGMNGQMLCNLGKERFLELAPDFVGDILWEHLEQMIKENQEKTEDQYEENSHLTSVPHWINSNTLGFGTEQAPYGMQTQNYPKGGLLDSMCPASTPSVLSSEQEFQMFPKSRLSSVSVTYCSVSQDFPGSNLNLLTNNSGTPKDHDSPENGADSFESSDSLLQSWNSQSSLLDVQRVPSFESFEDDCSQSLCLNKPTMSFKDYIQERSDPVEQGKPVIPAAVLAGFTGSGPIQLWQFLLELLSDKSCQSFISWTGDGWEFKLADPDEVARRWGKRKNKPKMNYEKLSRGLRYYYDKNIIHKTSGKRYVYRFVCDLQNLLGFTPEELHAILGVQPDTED
# In short: as §1
# [18] = target: T12, ETV7 (Homo sapiens, UniProt Q9Y603 1-341)
# T12 sequence: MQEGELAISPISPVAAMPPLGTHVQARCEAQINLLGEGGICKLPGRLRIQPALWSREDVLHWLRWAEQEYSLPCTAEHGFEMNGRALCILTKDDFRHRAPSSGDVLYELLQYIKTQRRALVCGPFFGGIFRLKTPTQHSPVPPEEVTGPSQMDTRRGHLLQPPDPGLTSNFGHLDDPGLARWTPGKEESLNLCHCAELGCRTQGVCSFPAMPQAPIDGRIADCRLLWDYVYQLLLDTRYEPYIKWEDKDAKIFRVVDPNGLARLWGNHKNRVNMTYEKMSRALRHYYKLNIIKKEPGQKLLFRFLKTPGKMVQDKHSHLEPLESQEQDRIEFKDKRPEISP
# In short: as §1
# [19] = target: T13, ETV3 (Homo sapiens, UniProt P41162-2 1-143)
# T13 sequence: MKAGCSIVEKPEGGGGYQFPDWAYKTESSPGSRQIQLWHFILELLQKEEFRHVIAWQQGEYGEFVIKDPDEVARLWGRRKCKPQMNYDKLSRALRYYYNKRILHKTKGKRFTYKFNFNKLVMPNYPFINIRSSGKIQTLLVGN
# In short: as §1
# [20] = target: ETV6 (Homo sapiens, UniProt P41212 1-452)
# Sequence of ETV6 (P41212 whole entry): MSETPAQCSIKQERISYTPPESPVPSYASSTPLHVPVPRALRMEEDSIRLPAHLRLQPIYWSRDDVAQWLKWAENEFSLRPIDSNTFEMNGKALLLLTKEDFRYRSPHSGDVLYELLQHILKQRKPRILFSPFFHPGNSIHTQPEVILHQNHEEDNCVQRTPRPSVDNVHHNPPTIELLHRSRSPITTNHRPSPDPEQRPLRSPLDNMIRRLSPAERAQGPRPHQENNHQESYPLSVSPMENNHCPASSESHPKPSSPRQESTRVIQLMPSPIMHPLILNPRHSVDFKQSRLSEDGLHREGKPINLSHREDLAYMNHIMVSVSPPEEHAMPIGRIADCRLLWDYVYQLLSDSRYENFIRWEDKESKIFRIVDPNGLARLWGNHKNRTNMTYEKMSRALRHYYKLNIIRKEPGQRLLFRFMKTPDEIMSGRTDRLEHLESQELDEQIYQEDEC
# In short: as §1
sequence,measurement,setting,value
TACCCC,binding signal,[1],"1.14 fold enrichment (6-mer frequency, TF over GST control)"
same,binding signal,[2],"1.11 fold enrichment (6-mer frequency, TF over GST control)"
same,binding signal,[3],"1.16 fold enrichment (6-mer frequency, TF over GST control)"
same,binding signal,[4],"1.07 fold enrichment (6-mer frequency, TF over GST control)"
same,binding signal,[5],"1.14 fold enrichment (6-mer frequency, TF over GST control)"
same,binding signal,[6],"1.12 fold enrichment (6-mer frequency, TF over GST control)"
same,binding signal,[7],"1.11 fold enrichment (6-mer frequency, TF over GST control)"
same,binding signal,[8],"1.09 fold enrichment (6-mer frequency, TF over GST control)"
same,binding signal,[9],"1.07 fold enrichment (6-mer frequency, TF over GST control)"
same,binding signal,[10],"1.07 fold enrichment (6-mer frequency, TF over GST control)"
same,binding signal,[11],"1.15 fold enrichment (6-mer frequency, TF over GST control)"
same,binding signal,[12],"1.19 fold enrichment (6-mer frequency, TF over GST control)"
same,binding signal,[13],"1.04 fold enrichment (6-mer frequency, TF over GST control)"
same,binding signal,[14],"1.06 fold enrichment (6-mer frequency, TF over GST control)"
same,binding signal,[15],"1.02 fold enrichment (6-mer frequency, TF over GST control)"
same,binding signal,[16],"1.1 fold enrichment (6-mer frequency, TF over GST control)"
same,binding signal,[17],"1.21 fold enrichment (6-mer frequency, TF over GST control)"
same,binding signal,[18],"1.1 fold enrichment (6-mer frequency, TF over GST control)"
same,binding signal,[19],"1.09 fold enrichment (6-mer frequency, TF over GST control)"
same,binding signal,[20],"1.04 fold enrichment (6-mer frequency, TF over GST control)"

# Source: article PMC7862700, “An all-to-all approach to the identification of sequence-specific readers for epigenetic DNA modifications on cytosine”
